From PubChem BioAssay
GRK2 aptamer HTS – blocks RNA aptamer binding to human GRK2. inhibition of aptamer binding, % at 10 µM. bead flow cytometry, FAM-aptamer displacement from GRK2. 330,000 compounds, 0.59% hits. P25098;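 active = inhibition of aptamer binding above 40%, roughly 3 SD of noise, on plates passing a quality check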;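 note: median bead fluorescence of bound FAM aptamer so fluorescent compounds give negative values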
Beta2AR agonist – human beta-2 adrenergic receptor agonism by FAP; P07550; Am2.2-beta2AR cells, FAP receptor internalization, flow cytometry; response, % (no concentration beside the values); 340,000 compounds, 0.43% hits; AID 504454;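 active = response above a set limit, near 3 SD of response in nonfluorescent compounds, cut at about 42% in these data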
PP1 inh – PP1-alpha (human) inhibition in PP5 counter-screen; P62136; inhibition, % at 6.7 µM; purified PP1alpha, OMFP fluorescence; 320,000 compounds, 0.9% hits;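 active = inhibition above the mean inhibition of all tested compounds plus 3 SD, computed separately for each screening campaign, cut at about 15% in these data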
Target sequence (P62136 whole entry, looked up): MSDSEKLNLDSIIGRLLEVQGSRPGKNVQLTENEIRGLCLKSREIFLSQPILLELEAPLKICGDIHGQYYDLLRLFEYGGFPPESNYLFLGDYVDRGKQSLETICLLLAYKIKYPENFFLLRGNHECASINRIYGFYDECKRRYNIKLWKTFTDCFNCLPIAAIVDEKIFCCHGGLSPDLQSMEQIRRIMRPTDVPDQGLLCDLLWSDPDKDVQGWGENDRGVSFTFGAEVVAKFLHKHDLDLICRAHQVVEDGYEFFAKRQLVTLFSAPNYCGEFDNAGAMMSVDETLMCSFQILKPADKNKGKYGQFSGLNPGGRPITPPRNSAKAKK
Granule exo inh – blocks lytic granule exocytosis | 360,000 compounds, 0.66% hits | TALL-104 LAMP-1 surface exposure, flow cytometry; cells stimulated with thapsigargin and PMA | inhibition, % at 10 µM | AID 651702;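 active = inhibition above about 55%, limit read from the data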
NadD block – blocks S. aureus nicotinate mononucleotide adenylyltransferase; inhibition, % at 20 µM; 360,000 compounds, 0.78% hits; purified NadD enzyme, colorimetric absorbance read-out; in the data active = inhibition above about 26%
PP1 inh confirm – confirmation of human PP1 phosphatase inhibitors | 1,900 compounds, 52% hits | AID 2358 | purified PP1alpha, OMFP substrate fluorescence | inhibition, % at 6.7 µM | shares compounds with PP1 inh;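 active = mean PP1 inhibition above a set limit taken from the earlier primary screen, cut at about 15% in these data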
PP5 counter – inhibits human PP5 phosphatase in PP1 counter-screen; shares compounds with PP1 inh; purified PP5c, OMFP fluorescence; inhibition, % at 6.7 µM; 1,900 compounds, 4% hits;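 active = mean PP5 inhibition over triplicate wells above about 9.5% taken from the earlier PP1 screen, limit read from the data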
* hit, by the source's call; nt = no result shown. Shown are actives, neighbours in structure and some others; about 2.9% of the full set was active somewhere.

SMILES	GRK2 aptamer HTS	Beta2AR agonist	PP1 inh	Granule exo inh	NadD block	PP1 inh confirm	PP5 counter
O=C1/C(=C/c2ccc(N3CCCC3)cc2)NC(=S)N1C1CC1	0	-94	-1	-2	3	nt	nt
Cc1ccc(C)c(S(=O)(=O)N2CCC(c3nc4c(nnn4Cc4ccc(F)cc4)c(=O)[nH]3)CC2)c1	0	1	18*	1	17	7	1
CCOC(=O)c1sc2nc(C)n(N)c(=O)c2c1C	0	2	-1	2	0	nt	nt
O=C(Nc1ccc(F)c(Cl)c1)Nn1cnnc1	0	2	-9	-2	0	nt	nt
CCCc1cc(-c2ccc3c(c2)COc2c4ccccc4nn2-3)on1	5	9	18*	-1	2	19*	-1
Cc1ccsc1/C=N/NC(=O)c1c[nH]c2ccccc12	0	8	-1	-2	-1	nt	nt
Cc1nnc(N2C(=O)C(O)=C(C(=O)c3ccco3)C2c2ccc(F)cc2)s1 (configuration not stated)	5	4	1	-4	3	nt	nt
CC(C)C[C@H](NC(=O)c1nc[nH]c1C(=O)N[C@@H](CC(C)C)C(=O)OCc1ccccc1)C(=O)OCc1ccccc1	3	8	10	-1	13	nt	nt
Nc1nonc1-n1nnc(C(=O)N/N=C/c2ccccc2Cl)c1CSc1ccccc1	0	0	9	7	9	nt	nt
O=C(O)CC/C(=N/NC(=O)c1cn(-c2ccccc2)nc1-c1ccccc1)C(=O)O	2	-14	-5	-15	14	nt	nt
CCOC(=O)c1cc2c(OC)ccc(OC)c2n1CC(=O)c1ccccc1	0	-2	1	-10	-15	nt	nt
CCC(=O)N1CCN(c2nc3ccccc3s2)CC1	2	-4	-4	0	1	nt	nt
COc1ccc(N2C3=C(CC4=C2CCCC4=O)C(=O)CCC3)cc1	3	7	34*	-1	25	3	4
O=C(Nc1nc(-c2nc3ccccc3s2)cs1)c1ccco1	0	-5	23*	16	1	26*	-3
Cc1cc(C)nc(/N=C(\N)Nc2ccccc2-c2ccccc2)n1	0	-13	-2	0	-5	nt	nt
Cc1csc2nc(O)c(C(=O)NCCCc3ccccc3)c(=O)n12	0	-4	20*	-1	5	13	-5
COc1ccc(-c2coc3c(CN4CCCCC4)c(O)c(CN4CCCCC4)c(O)c3c2=O)cc1	100*	nt	29*	nt	nt	-9	-8
O=C(O)C1CC=CCC1C(=O)NCc1ccccc1 (configuration not stated)	4	-1	0	0	1	nt	nt
CCCCCCCCCCCCCCCCn1cc[n+](C)c1	0	8	25*	18	16	-12	1
O=C(O)CCN1C(=O)/C(=C\c2cccc(OCC(=O)Nc3ccc(Cl)cc3)c2)SC1=S	0	9	24*	-2	11	7	-3
COc1cccc(C2=CC(=O)CC(c3ccco3)C2)c1 (configuration not stated)	0	-8	-1	2	-6	nt	nt
O=C(NCCc1ccccc1)C(=O)c1c[nH]c2ccccc12	2	3	2	-2	-7	nt	nt
CC(=O)NC12CC3CC(C1)CC(C(=O)OCC(=O)Nc1ncc(Cl)cc1Cl)(C3)C2	0	-1	1	-4	4	nt	nt
CCCCC(CC)CN=C(N)NC(N)=NCCCCCCN=C(N)NC(N)=NCC(CC)CCCC (configuration not stated)	0	-552	46*	19	15	29*	4
O=C1C=C(NCCN2CCOCC2)CC(c2ccccc2)C1 (configuration not stated)	0	3	1	0	-1	nt	nt
COc1cc(/C=C2/SC(=Nc3ccc(O)cc3)NC2=O)ccc1O	0	-24	23*	34	-7	24*	-1
CCCCN(CCCC)S(=O)(=O)c1ccc(C(=O)Nc2nnc(COC)o2)cc1	1	-6	23*	2	13	16*	-2
